Laboratory results published in PubChem BioAssay (Tox21).
Inconclusive results are not listed. Values without a mark were called inactive. The call rests on the fitted dose curve.

test: qHTS assay to identify small molecule agonists of the hypoxia (HIF-1) signaling pathway - cell viability counter screen (AID 1224844); settings: HRE-bla ME-180 viability, CellTiter-Glo luminescence, 17 h; series mostly up to 76.8 µM; activity change, negative = cytotoxicity: at the top concentration; further: nearly all actives have a fitted effect of over 50% in size
Source text: National Center for Advancing Translational Sciences [NCATS]
NIH Chemical Genomics Center [NCGC]
U.S. Environmental Protection Agency [EPA]
National Institutes of Environmental Health Sciences [NIEHS]
National Toxicology Program [NTP]
U.S. Food and Drug Administration [FDA]
Hypoxia-inducible factor-1 (HIF-1) is the major hypoxia-regulated transcription factor that controls cellular responses to low oxygen concentration. HIF-1 is composed of two subunits: hypoxia responsive HIF-1-alpha and constitutively expressed HIF-1-beta, which is also known as aryl hydrocarbon receptor nuclear translocator. During hypoxic conditions, HIF-1-alpha heterodimerizes with HIF-1-beta and translocates into the nucleus where the HIF-1 complex binds to the hypoxia-response element (HRE) and activates expression of target genes such as VEGF (vascular endothelial growth factor). The HIF-1 pathway is essential to normal growth and development, and is involved in the pathophysiology of cancer, inflammation, and ischemia.
Using a beta-lactamase reporter-gene under control of the hypoxia response element, a cell-based assay [CellSensor(TM) HRE-bla ME-180 from Life Technologies, Carlsbad, CA] was used to measure hypoxia-induced signaling. Tox21 10K library compounds were measured for their ability to induce the reporter gene activity. The cytotoxicity of the Tox21 compound library against HRE-bla ME-180 cell line was tested in parallel by measuring cell viability using CellTiter-Glo assay (Promega, Madison, WI) in the same assay wells.
Tox21 Assay Protocol Summary:
HRE-bla ME-180 cells were dispensed at 2,000 cells per well in 6 uL of assay medium containing 0.5% dialyzed FBS into black wall/clear-bottom 1536-well plates using a Multidrop Combi (Thermo Scientific, Waltham, MA) dispenser. After the assay plates were incubated at 37C and 5% CO2 for 5 hrs, 23 nL of compounds dissolved in DMSO, positive controls or DMSO only was transferred to each well of the assay plate using a Pintool station (Kalypsys, San Diego, CA). The assay plates were incubated at 37C and 5% CO2 for 17 hrs. One uL of LiveBLAzerTM B/G FRET substrate (CCF4-AM) (Life Technologies) was added to each well using a Flying Reagent Dispenser (FRD, Aurora Discovery, San Diego, CA). After 2 hr incubation at room temperature, fluorescence intensity (405 nm excitation, 460 nm and 530 nm emissions) was measured using an Envision plate reader (PerkinElmer, Shelton, CT). For cytotoxicity, 4 ul/well of CellTiter-Glo reagent was added into the assay plates using an FRD. After 30 min incubation at room temperature, the luminescence intensity was measured using a ViewLux plate reader (PerkinElmer).
On the % scale 0 is the no-effect control and ±100 the full control effect.

SMILES | activity change, negative = cytotoxicity
O=C(O)c1cc(C(=O)O)cc([N+](=O)[O-])c1 | 1.81%
COc1ccc(C(=O)c2ccc(C)cc2)c(O)c1 | 10%
CC(=O)OCC(=O)[C@@]1(O)CC[C@H]2[C@@H]3CCC4=CC(=O)C=C[C@]4(C)[C@@]3(F)[C@@H](O)C[C@@]21C | -21.9% [at 35.3 µM]
Clc1cccc(C(c2ccc3nc[nH]c3c2)n2ccnc2)c1 (stereo not given) | 1.03% [at 35.3 µM]
COc1ccc(/C=C/S(=O)(=O)NC(=O)c2ccc(C)cc2Cl)cc1 | -3.64%
O=C1c2ccccc2C(=O)C1c1ccc2ccccc2n1 | -15.9% [at 35.3 µM]
Clc1cc(Cl)c2c(c1)N=C1CCCCCN1C2 | -3.1% [at 35.3 µM]
C[Si](C)(C)O[Si](C)(C)O[Si](C)(C)C | 6.06%
CCCCCCC/C=C/C=O | 5.11%
CCOc1ccc(NC(C)=O)cc1N | 6.8%
CC(C)(C)N | 10.8%
Nc1cccc2c(=O)[nH][nH]c(=O)c12 | 1.16%
COc1cc(C)c(Cc2cnc(N)nc2N)cc1OC | 16.1% [at 35.3 µM]
Nc1ccc(F)cc1F | 3.25%
CCc1ccc(C(=O)C(C)CN2CCCCC2)cc1 (stereo not given) | -0.708% [at 35.3 µM]
NC(=O)c1ccccc1 | 0.0473%
CCC(C)C1N=C(C)C(C)S1 (stereo not given) | 0.69%
c1ccc(-c2ccc(-c3ccccc3)cc2)cc1 | 1.63% [at 15.8 µM]
CCCCC(CC)COCCC#N (stereo not given) | -0.74%
Cc1ccc(S(=O)(=O)NC(=O)NC2CCCC2)cc1 | -0.0537% [at 35.3 µM]

SMILES | activity change, negative = cytotoxicity
O=[N+]([O-])c1ccccc1CCO | 1.08%
CC(C)NC(=O)c1ccccc1N | 7.03%
Clc1ccccc1-c1nc(-c2ccncc2)no1 | 3.82% [at 35.3 µM]
CC1=CC(=C(c2ccc(N)cc2)c2ccc(N)cc2)C=CC1=N | -15.8% [at 6.97 µM]
Cc1c(Nc2ncccc2C(=O)O)cccc1C(F)(F)F | 2.07% [at 35.3 µM]
CC(=O)CC/C=C(\C)CC/C=C(\C)CC/C=C(\C)CCC=C(C)C | 5.23% [at 35.3 µM]
CC(C)(C)NCC(O)COc1ccc(NC(=O)NC2CCCCC2)cc1 (stereo not given) | -2.63% [at 35.3 µM]
CCCCCCCCCCCCCCCCC(=O)O | 1.31% [at 35.3 µM]
CC(=O)Nc1cccc(N)c1 | 0.924%
CCCCCCCCCCCC(=O)OCC | -0.302%
CC(C)=CCCC(C)C=O (stereo not given) | -0.243%
CCCCCO | 6.92%
CC(C)(C)c1cc(C=O)cc(C(C)(C)C)c1O | 1.68% [at 35.3 µM]
COc1ccc(/C=C/c2cc(OC)cc(=O)o2)cc1 | 4.44% [at 35.3 µM]
CS(C)=O | 11.9%
CCCC1CCOC(C)S1 (stereo not given) | 0.637%
C[C@H](CN1CCCC1)C(=O)c1ccc(C(F)(F)F)cc1 | -1.96% [at 35.3 µM]
CC(C(=O)O)c1ccc2c(c1)Cc1cccnc1O2 (stereo not given) | 7.14% [at 35.3 µM]
CCOC(=O)CC(O)(CC(=O)OCC)C(=O)OCC | 12.9%
CCCC1CCCC(=O)O1 (stereo not given) | 0.498%
